Bioassay records as filed in PubChem BioAssay.
JMJD2A Tudor = JMJD2A Tudor domain (human) inhibition. O75164. AlphaScreen JMJD2A-Tudor / H3K4me3 peptide binding. Potency, µM (titrated, usually from 114 µM), hits mostly inhibitors. 390,000 tested, 4.4% active. AID 504339; note: nearly all actives have a fitted effect of over 50% in size
G9a inh = blocks human histone lysine methyltransferase G9a | Q96KQ7 | G9a H3K9 monomethylation, AlphaScreen, 2 h | Potency, µM (series often up to 102 µM), most hits filed as inhibitors | 350,000 tested, 8.8% active; note: nearly all actives have a fitted effect of over 75% in size
Target sequence (Q96KQ7 913-1193 limits assumed): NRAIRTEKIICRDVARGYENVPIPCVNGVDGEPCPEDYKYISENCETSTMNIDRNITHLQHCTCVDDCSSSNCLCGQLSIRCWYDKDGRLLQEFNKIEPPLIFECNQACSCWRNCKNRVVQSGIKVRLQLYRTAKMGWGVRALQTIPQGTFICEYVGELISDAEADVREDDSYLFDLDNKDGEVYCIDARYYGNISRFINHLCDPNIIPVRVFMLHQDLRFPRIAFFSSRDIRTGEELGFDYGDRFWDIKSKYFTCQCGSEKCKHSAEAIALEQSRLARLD
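Enzyme 20 nM + cpd, 15 min RT; add b-H3K9 pep 500 nM / SAM 20 uM; 2 h RT; anti-H3K9me1 Ab 0.5 ug/mL + SA donor / anti-rabbit acceptor beads 20 ug/mL each, 10 min; AlphaScreen read.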
Sfp PPTase inh = inhibitors of Bacillus subtilis Sfp phosphopantetheinyl transferase. Biochemical Sfp PPTase activity, qHTS. Potency, µM, hits mostly inhibitors. AID 1490. 310,000 tested, 3.5% active. Q9F4F7;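 note: the enzyme is Sfp with the accession as filed and its product quenches rhodamine fluorescence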
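Compounds were incubated with enzyme (final 15 nM) for 15 min at room temperature before substrate addition started the reaction. Fluorescence at 525 nm excitation, 598 nm emission was recorded immediately and after 30 minutes.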
HP1b chromo inh = HP1-beta chromodomain-methylated histone interaction inhibition | AlphaScreen HP1-beta / biotin-H3K9me3 peptide binding | Potency, µM (highest dose often 114 µM), actives largely listed as inhibitors | 390,000 tested, 0.56% active; note: nearly all actives have a fitted effect of over 70% in size
Target sequence (P83916 whole entry, looked up): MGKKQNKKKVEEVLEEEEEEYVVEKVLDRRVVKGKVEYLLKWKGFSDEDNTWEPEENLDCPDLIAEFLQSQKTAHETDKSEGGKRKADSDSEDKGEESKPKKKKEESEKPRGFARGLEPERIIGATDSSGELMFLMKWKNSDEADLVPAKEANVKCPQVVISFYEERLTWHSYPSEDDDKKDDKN
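Compound inhibition of the preformed complex between 50 nM HP1-beta and 50 nM biotinylated H3K9me3 peptide was read by AlphaScreen. Buffer was PBS pH 7.4 with 0.01% Tween-20. Incubations ran 30 min at room temperature, with 10 ug/mL donor/acceptor beads.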
BAZ2B inh = inhibitors of human BAZ2B bromodomain. Q9UIF8. AlphaScreen BAZ2B-H3K14Ac peptide displacement. Potency, µM (titrated, usually from 114 µM), actives largely listed as inhibitors. 360,000 tested, 4.4% active. AID 504333; note: nearly all actives have a fitted effect of over 60% in size
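AlphaScreen displacement of biotin-H3(5-23)K14Ac peptide (50 nM final) from BAZ2B (50 nM final) in PBS pH 7.4, 0.01% Tween-20; complex preformed 30 min RT, then compounds (top 110 uM) 30 min RT, beads 20 min dark.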
Numbers stand for hits; i = inactive; ? = inconclusive; nt = no result shown; [ ] = remark or other dose. A selection: hits, their analogues and other compounds. The true share with any hit is near 12%. Calls come from the whole dose curve; as a rule, active = well fitted curve in the direction sought with a large enough effect; inconclusive = small, poorly fitted or top-dose-only effect, or another doubt; inactive = no such curve, though single readings can be large; an effect the other way counts as inactive or inconclusive.

SMILES | JMJD2A Tudor | G9a inh | Sfp PPTase inh | HP1b chromo inh | BAZ2B inh
O=C(CCCSc1nnc(-c2cccs2)n1CC1CCCO1)c1ccccc1 (centres undefined) | 79µM | i[2.33 µM] | i | i | i
Cc1cc(C)c2nc(N3C(=O)C(O)=C(C(=O)c4ccco4)C3c3ccco3)sc2c1 (centres undefined) | 50µM | ? | i | i | 45µM
C=CCNCCOCCOc1ccc(Cl)cc1C(C)(C)C | 2µM | 8.9µM | i | i | 50µM
O=C(NCc1cccnc1)NC1(C(F)(F)F)Oc2ccccc2O1 | i | 40µM | i | i | i
O=C(CCCN1C(=O)/C(=C/c2ccccc2Cl)SC1=S)NNC(=O)c1ccccc1 | i | i | i | i | i
CCN1/C(=C2\OC(=S)N(C)C2=O)C=Cc2ccccc21 | i | i | i | i | nt
[O-]/C(=C(\C(=S)Nc1cccc2ccccc12)[n+]1ccccc1)c1ccc(OC(F)F)cc1 | i | 45µM | 45µM | i | 35µM
O=C(CN1CCCC1)Nc1sc2c(c1C(=O)Nc1ccc(Br)cc1)CCC2 | i | i | i | i | i
O=C(CCl)c1ccc(Cc2ncc(C(F)(F)F)cc2Cl)s1 | 79µM | ? | i | i | ?
O=C(CC(Nc1cccc(Cl)c1Cl)C(=O)OCC(=O)c1cccs1)c1ccccc1 (centres undefined) | i | i | 56µM | i | i
COc1cc(-c2nnc(SC/C=C/c3ccccc3)n2N)cc(OC)c1OC | i | i[12.7 µM] | i | i | i
CCSC(=O)CCCCCCCCCCCO | i[11.4 µM] | i | i | i | i
CCc1ccc2[nH]c(C(=O)Nc3ccc(Br)c(C)n3)cc2c1 | i | 45µM | i | i | i
CCc1ccccc1NC(=O)CNC(=O)c1n[nH]c(=O)c2ccccc12 | i | i[12.7 µM] | nt | i | i
O=C(O)c1ccc2c(c1)C(=O)N(c1ccc([N+](=O)[O-])cn1)C2=O | i | nt | i | i | i
O=C(O)COc1c(-c2ccc(Cl)cc2)oc2ccccc2c1=O | i | ? | i | i | i
NS(=O)(=O)c1ccc(NNC(=O)c2sccc2Cl)cc1 | i | 7.1µM | i | i | i
O=C1/C(=C\c2ccco2)SC(=S)N1Cc1ccccc1 | 50µM | i[0.501 µM] | ? | ? | 11µM
CCOC(=O)Cc1cnc(NC(=O)CSc2nc(N)cc(N)n2)s1 | i | i | i | i | i
O=C(COc1ccc(F)cc1)Nc1cc(S(=O)(=O)N2CCCCC2)ccc1N1CCCCC1 | ? | 2µM | nt | i | ?
O=S(=O)(c1ccc(Cl)cc1)c1cc(O)ccc1O | i | 45µM | i | ? | i
Cc1sc2ncn(CC(=O)NCc3ccco3)c(=O)c2c1-c1ccc(F)cc1 | i | ? | 18µM | i | ?
CC(Sc1ccc(Br)cc1)C(N)=O (centres undefined) | i | i | i | i | i
Cc1ccccc1-n1c(C)nnc1SCc1cc(=O)oc2ccc3ccccc3c12 | ? | ? | 79µM | i | i
Cc1ccc(NC(=O)CSc2n[nH]c(N)n2)cc1S(=O)(=O)N1CCOCC1 | i | nt | i | i | i
SMILES | JMJD2A Tudor | G9a inh | Sfp PPTase inh | HP1b chromo inh | BAZ2B inh
Cc1ccc(-c2nc3ccccc3nc2-c2ccccc2)cc1 | i | nt | i | i | i
C=C1C2CC[C@@]3(C)C(c4ccoc4)OC(=O)C[C@@]13OC1CC(O)C(C)(C)C(CC(=O)OC)[C@@]12C (some centres undefined) | nt | i[2.33 µM] | i | nt | nt
Cc1ccc(S(=O)(=O)CCC(=O)Nc2nc(-c3ccncc3)cs2)cc1 | i | 39.8µM | i | i | i
COc1ccc(N2CCN(C(=O)Cc3coc4ccc(C)cc34)CC2)cc1 | ? | 15.8µM | nt | ? | 39.8µM
COc1ccc(NC(=O)c2ccccc2F)cc1Cl | i | i | i | i | 56µM
COc1ccc(N(Cc2ccccc2)C(=O)c2nc(S(C)(=O)=O)ncc2Cl)cc1 | i | 11µM | nt | i | i
O=C(O)c1ccccc1C(=O)NNc1ccc(F)cc1F | i | 50µM | i | i | i
O=C(Oc1ccc(C(=S)N2CCOCC2)cc1)c1ccccc1 | i | i | i | i | i
CC(C)c1ccc(NC(=O)c2ccc3snnc3c2)cc1 | i | i | i | i | i
COc1ccc(CCn2c(NN=C(C)C)nc3c2c(=O)[nH]c(=O)n3C)cc1 | i | i | 56µM | i | ?
CCN1C(=O)/C(=C2/Sc3ccc(OC)cc3N2C)SC1=Nc1cccc(O)c1 | i | i | i | i | i
O=C(NCCc1ccc(Cl)cc1)C1CCC(=O)N1C1CCCC1 (centres undefined) | i | 45µM | i | i | i
CCN1CCN(c2nc(-c3ccccc3)nc3ccccc23)CC1 | i | i | i | i | i
COc1ccc(CCNC(=O)CSc2ncc3c(n2)-c2cc(Cl)ccc2N(Cc2ccccc2)S3(=O)=O)cc1OC | i | i | nt | i | i
CCCC(NC(=O)Cc1c(C)c2cc3c(C)c(C)oc3c(C)c2oc1=O)C(=O)N[C@@H](Cc1ccccc1)C(=O)O (some centres undefined) | 56.2µM | i[12.7 µM] | i | ? | 50.1µM
Cc1ccccc1N1CCN(C2=NC(=O)/C(=C\c3cccs3)S2)CC1 | i | 50.1µM | i | i | i
CN(CCN1CCc2ccccc2C1)Cc1nc(-c2ccc3c(c2)OCO3)no1 | i | i | i | i | i
CC(=O)c1ccc(Nc2ncnc3c2oc2ccccc23)cc1 | ? | 79µM | i | i | ?
Cc1nn(-c2ccccc2)c(=S)c2ccccc12 | i | 13µM | i | i | ?
Fc1ccc(C2=NNC(=NCc3ccccc3)SC2)cc1F | ? | ? | ? | i | ?
O=C1c2ccccc2NC(c2ccco2)N1O (centres undefined) | i | ? | i | i | i
O=c1ccc(C(F)(F)F)cn1Cc1cc(=O)n2cc(Br)ccc2n1 | i | 4.5µM | i | i | 79µM
Cn1nc([N+](=O)[O-])c(C(C#N)c2nc3ccccc3n2C)c(Cl)c1=O (centres undefined) | ? | ? | i | ? | 35µM
CC(=O)Nc1ccc(S(=O)(=O)N2CCC(N3CCCC3)CC2)cc1 | 3.5µM | 50µM | i | ? | ?
Cc1ccc(C2=NNC3(CCOC(C)(C)C3)S2)cc1 (centres undefined) | ? | 28µM | i | i | i
SMILES | JMJD2A Tudor | G9a inh | Sfp PPTase inh | HP1b chromo inh | BAZ2B inh
COc1ccc(NC(=O)C2CCCN(S(=O)(=O)c3cn(C)cn3)C2)cc1Cl (centres undefined) | i | i | nt | i | i
CC1=NN(c2ccc(Br)cc2)C(=O)/C1=C/c1ccc(-c2ccccc2C(=O)O)o1 | 31.6µM | 35.5µM | i | ? | 35.5µM
C[N+]1(CCOc2ccc([N+](=O)[O-])cc2)CCOCC1 | 56µM | ? | i | ? | ?
COc1cc(/C=N/n2c(C)nc3ccccc3c2=O)cc(OC)c1O | i | 13µM | i | i | i
Cc1ccc(S(=O)(=O)CCC(=O)OCC(=O)c2cc(C)n(C)c2C)cc1 | i | i[12.7 µM] | nt | i | ?
COCCCC1CCN(C(=O)c2cc(COc3cc(C)ccc3C)on2)CC1 | i | nt | i | i | i
CCOC(=O)c1c(NC(=O)CSc2nncs2)sc(C)c1C | i | 10µM | i | i | ?
